Data on eleven compounds can be found in PubChem BioAssay (NCATS).

Assay [1] has as its target Glutathione peroxidase 1 (Homo sapiens) (UniProt P07203). Nature of the assay: Primary qHTS Assay for Inhibitors of Recombinant Selenoprotein Glutathione Peroxidase 1 (GPX1) (AID 1845191). Also: nearly all actives have a fitted effect of over 65% in size. As to activity, negative = inhibition: % is scaled to controls: 0 for no effect and ±100 for the full control effect. A digest of the protocol: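 GR-coupled readout: NADPH consumption tracked by fluorescence, ex 340/em 450 nm, at t=0 and after 15 min at RT. Final mix 10 nM GPX1, 1 mM GSH, 0.5 mM CHP, 0.5 mM NADPH, 100 nM GR, 0.01% BSA, following 30 min enzyme–compound preincubation.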
In general terms: In qHTS, concentration-response curves come from the screen itself.

Assay [2] deals with Phospholipid hydroperoxide glutathione peroxidase GPX4 (Homo sapiens) (UniProt P36969). Put plainly: Primary qHTS Assay for Inhibitors of Recombinant Selenoprotein Glutathione Peroxidase 4 (GPX4) (AID 1845192). Also: nearly all actives have a fitted effect of over 65% in size. As to activity change, negative = inhibition: series mostly up to about 50 µM; % is scaled to controls: 0 for no effect and ±100 for the full control effect. In short, it runs like this:
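Steps: GPX4 plus compound, 30 min RT; add GR/GSH/NADPH master mix; start with cumene hydroperoxide; read 340/450 nm fluorescence at 0 and 15 min. Finals were 200 nM GPX4, 1 mM GSH, 0.5 mM CHP, 0.5 mM NADPH, 100 nM GR.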

The target in assay [3] is Luciferin 4-monooxygenase (Photinus pyralis) (UniProt P08659). Nature of the assay: Primary firefly luciferase (FLuc) qHTS assay for identification of artifact compounds. (AID 1845220). Also: nearly all actives have a fitted effect of over 60% in size.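 As to activity change, negative = inhibition: series mostly up to about 54 µM; plate controls were DMSO vehicle for no effect and no enzyme for full effect.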 In short, it runs like this:
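Titrated compounds were incubated 15 min at RT, protected from light, with luciferin and ATP at 10 uM; reaction started with 10 nM FLuc, luminescence imaged at 5 min, and concentration-response fitted by Hill equation.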

Assay [4] can be described thus: Primary fluorescence-based thiol-reactive (MSTI) qHTS assay for identification of artifact compounds. (AID 1845221). Also: nearly all actives have a fitted effect of over 65% in size. Also: potency is read from the fitted curve at half-maximal effect.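 As to activity change, negative = thiol reactive: series mostly up to about 54 µM; thiol-reactive compounds lower the probe fluorescence signal.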 A digest of the protocol: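 First, 4 uM MSTI in 2% DMSO/PBS pH 7.4 was dispensed; next, compounds were added; then plates sat 1 h at room temperature without light. Finally, emission at 598 nm was recorded.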
Assay [5] concerns Nanoluciferase (engineered Oplophorus gracilirostris luciferase). Put plainly: Primary Nanoluciferase (NLuc) qHTS assay for identification of artifact compounds. (AID 1845222).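 Also: NLuc secreted into diluted conditioned medium of S16 cells; series mostly up to about 54 µM; 0% = DMSO and -100% = no enzyme.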 In short, it runs like this: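 qHTS format, against NLuc in S16 cell-conditioned medium. Nano-Glo substrate 1:100 was added after 15 min at room temperature. Luminescence was taken after a further 5 min.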

Unmarked numbers belong to inactive results. Results filed as inconclusive are left out. Activity calls are given as the source filed them. Calls follow the shape of the dose curve; as a rule, active = well fitted curve in the direction sought with a large enough effect; inconclusive = small, poorly fitted or top-dose-only effect, or another doubt; inactive = no such curve, though single readings can be large; an effect the other way counts as inactive or inconclusive.

Chain of Glutathione peroxidase 1 (Homo sapiens) (P07203 whole entry, looked up): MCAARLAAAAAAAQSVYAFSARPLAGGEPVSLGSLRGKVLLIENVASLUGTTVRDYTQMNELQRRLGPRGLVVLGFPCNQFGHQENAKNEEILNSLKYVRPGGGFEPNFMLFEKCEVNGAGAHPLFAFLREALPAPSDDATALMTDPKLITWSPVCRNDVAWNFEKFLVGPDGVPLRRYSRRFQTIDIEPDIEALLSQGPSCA
Chain of Phospholipid hydroperoxide glutathione peroxidase GPX4 (Homo sapiens) (P36969 whole entry, looked up): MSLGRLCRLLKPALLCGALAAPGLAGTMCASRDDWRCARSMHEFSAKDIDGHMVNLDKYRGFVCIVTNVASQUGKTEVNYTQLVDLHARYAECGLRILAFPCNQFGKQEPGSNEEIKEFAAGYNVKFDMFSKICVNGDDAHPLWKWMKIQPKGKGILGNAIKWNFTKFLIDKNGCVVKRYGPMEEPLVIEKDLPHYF

Regarding `COc1cc(N2CCOCC2)ccc1NC(=O)c1csc(-c2cccnc2)n1`, the Potency result in assay [1], in assay [2], in assay [3] and in assay [5] was “inactive” in each case. Moreover, the Potency in assay [4] is 2380 nM (active).
With `Cc1ccc(-c2c(C(=O)CCl)n(CCCO)c3ncnc(N)c23)cc1`, the Potency result in assay [1], in assay [2], in assay [3], in assay [4] and in assay [5] was “inactive” each time.
Take `COc1cc2ncnc(Nc3cccc(I)c3)c2cc1OC`: the Potency entry in assay [1], in assay [2], in assay [3], in assay [4] and in assay [5] was “inactive” each time.
For `CC(=O)O[C@@H]1[C@H](O[C@@H]2O[C@@H](CO)[C@H](O)[C@H]2O)[C@@H](O[C@@H]2O[C@@H](C)[C@H](O[C@@H]3OC[C@@H](O)[C@H](O)[C@H]3O)[C@@H](O)[C@H]2O)[C@H](OC(=O)[C@]23CCC(C)(C)C[C@H]2C2=CCC4[C@@]5(C)CC[C@H](O[C@@H]6O[C@H](C(=O)O)[C@@H](O)[C@H](O)[C@H]6O[C@@H]6O[C@H](CO)[C@H](O)[C@H](O)[C@H]6O)[C@@](C)(C=O)C5CC[C@@]4(C)[C@]2(C)C[C@H]3O)O[C@@H]1C` (stereo not given in full), the outcome in assay [1] was “inactive [at 9.52 µM]”; in assay [3], “inactive [at 11.6 µM]”. In addition, the activity change, negative = inhibition in assay [2] is -0.242% [at 9.73 µM]. For the same compound, in assay [4], the activity change, negative = thiol reactive was 435% [at 11.5 µM]. Also, the activity, negative = inhibition in assay [5] was 0% [at 11.6 µM].
As to `O=C(Nc1cc(C(F)(F)F)ccc1N1CCCCC1)c1ccncc1`, the Potency entry in assay [1], in assay [2], in assay [3], in assay [4] and in assay [5] was “inactive” in each case.
`C=C1C(=O)O[C@@H]2[C@H]1CC[C@H](C)[C@]1(CCC(=O)O1)C2(C)O` (stereo not given in full): the Potency entry in assay [1], in assay [2], in assay [3], in assay [4] and in assay [5] was “inactive” in each case.
For the compound `CC(C)[C@@H](c1ccc(C(F)(F)F)cc1CN(Cc1cc(C(F)(F)F)cc(C(F)(F)F)c1)c1nnn(C)n1)N1CCC(C(=O)O)CC1`, the Potency entry in assay [1], in assay [2], in assay [3], in assay [4] and in assay [5] was “inactive” throughout.
As for `O=C(NCCCc1ccccc1)C1CCC(CNS(=O)(=O)c2cccc3nsnc23)CC1` (stereo not given), the Potency result in assay [1], in assay [2], in assay [3], in assay [4] and in assay [5] was “inactive” each time.
As for `NC(N)=N/N=C/c1ccccc1Cl`, the Potency entry in assay [1], in assay [2], in assay [3], in assay [4] and in assay [5] was “inactive” in each case.
Regarding `Fc1ccc(-c2nc(-c3c(F)cccc3F)[nH]c2-c2ccncc2)cc1`, the Potency entry in assay [1], in assay [2], in assay [3], in assay [4] and in assay [5] was “inactive” throughout.
Turning to `C1=C/COCc2cc(ccc2OCCN2CCCC2)Nc2nccc(n2)-c2cccc(c2)COC/1`, the Potency result in assay [1], in assay [2], in assay [3], in assay [4] and in assay [5] was “inactive” in each case.
